The nature of this test: HT29 colon tumor cell growth inhibition, primary screen, imaging, high content imaging, 24 h, CellTiter-Glo (AID 770).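 For condensed nuclei: share of cells whose nuclear area falls below control median minus 1.5 SD.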 Particulars: HT29 cell number by imaging, at 10 µM, stronger effect = higher value; for condensed nuclei: measured here: percent cells with condensed nuclei. On the technique in general: ATP-based viability assays read luminescence as a measure of living cells.
Setting [1] is: measured here: ATP CellTiter-Glo viability.

Structures are written as SMILES. Hit rate of the full screen: of about 3,300 compounds, fewer than 10 were called active.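 Rule for the calls: active = growth inhibition above 90% in viable cell count at a single dose; inactive = growth inhibition below 90%.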 These entries were drawn from the full list.

As for `CCCCCC(=O)N1CC2(C)CN(C(=O)CCCCC)CC(C)(C1)C2=O`, the growth inhibition is -27.8% (inactive) and the condensed nuclei came out at 1.67%. Besides, under setting [1], the growth inhibition was -0.56%.

Take `COc1cc(-c2cc(C(F)(F)F)n3ncc(C(=O)O)c3n2)cc(OC)c1OC`: the growth inhibition was -25.6% (inactive) and the condensed nuclei turned out to be 2.49%. Under setting [1], the growth inhibition stood at -14.3%.

As for `O=S(=O)(c1cccc2nsnc12)N1CCN(C/C=C/c2ccccc2)CC1`, the growth inhibition is -27% (inactive) and the condensed nuclei stood at 4.32%. Also, the growth inhibition under setting [1] was 4.18%.

Take `N#CC(C(=O)NC1CC1)c1nc2ccccc2nc1N1CCN(C/C=C/c2ccccc2)CC1` (centres undefined): the growth inhibition was -33.2% (inactive) and the condensed nuclei was 1.95%. For the same compound, under setting [1], the growth inhibition came to -7.38%.

On to `COc1ccc(-c2onc(C)c2-c2ccccc2)c(O)c1`, for which the growth inhibition is 25.2% (inactive) and the condensed nuclei turned out to be 4.31%. The growth inhibition under setting [1] is -2.05%.

`CC1(C)CC(=O)C=C(NCCO)C1`: the growth inhibition was 25.6% (inactive) and the condensed nuclei turned out to be 3.37%. Under setting [1], the growth inhibition was 9.68%.

`COc1ccc(C2NC(=O)NC(O)(C(F)(F)F)C2C(=O)c2ccc(F)cc2)cc1` (centres undefined): the growth inhibition was -33.6% (inactive) and the condensed nuclei turned out to be 2.45%. Moreover, the growth inhibition under setting [1] amounted to 0.76%.

`N#Cc1c(NCCN)nc(NCc2ccccc2)c2c1CCN(Cc1ccccc1)C2`: the growth inhibition was 48.7% (inactive) and the condensed nuclei was determined as 7.1%. The growth inhibition under setting [1] is 41.2%.

With `COC(=O)c1ccc(C2/C(=C(/O)c3ccc(OC)cc3)C(=O)C(=O)N2c2cc(C)on2)cc1` (centres undefined), the growth inhibition is 8.36% (inactive) and the condensed nuclei turned out to be 3.44%. In addition, under setting [1], the growth inhibition came to 6.44%.

As for `Oc1oc(-c2ccccc2)nc1C=NCc1ccncc1`, the growth inhibition is 2.2% (inactive) and the condensed nuclei was determined as 3.2%. Besides, the growth inhibition under setting [1] was -2.06%.

For the compound `Cc1cccn2c(=O)c(/C=C(\C#N)S(=O)(=O)c3ccccc3)c(N3CCN(C)CC3)nc12`, the growth inhibition is 5.64% (inactive) and the condensed nuclei was found to be 3.93%. Moreover, the growth inhibition under setting [1] came to 13.3%.

Turning to `Nc1nnc(CSCc2ccc(F)cc2)s1`, the growth inhibition was -13.9% (inactive) and the condensed nuclei came to 3.43%. Besides, under setting [1], the growth inhibition is -8.17%.

Regarding `O=C(c1cccc2ccccc12)N1CCC(N2CCN(c3ccccc3)CC2)CC1`, the growth inhibition is -27.1% (inactive) and the condensed nuclei was determined as 3.56%. The growth inhibition under setting [1] was -18.2%.

With `O=c1[nH]cnc2cc(-c3ccccc3)sc12`, the growth inhibition was 7.95% (inactive) and the condensed nuclei was determined as 2.77%. Moreover, under setting [1], the growth inhibition is 3.25%.

For `CSc1nncc(=O)[nH]1`, the growth inhibition was -17.8% (inactive) and the condensed nuclei came out at 1.83%. In addition, the growth inhibition under setting [1] stood at 10.8%.

In the case of `CCOc1cc(C2Nc3ccccc3C(=O)N2c2ccccc2OC)ccc1O` (centres undefined), the growth inhibition is 1.14% (inactive) and the condensed nuclei was determined as 1.12%. In addition, the growth inhibition under setting [1] was found to be -2.4%.

As for `CC(C)Sc1nc(N2CCCC2)c2c(c1C#N)CC(C)(C)OC2`, the growth inhibition is -32.3% (inactive) and the condensed nuclei worked out at 2.77%. Also, the growth inhibition under setting [1] was -22.9%.

On to `O=S(=O)(/C=C/c1ccccc1)Nc1ccc2c(c1)OCO2`, for which the growth inhibition is -3.8% (inactive) and the condensed nuclei worked out at 3.87%. Under setting [1], the growth inhibition was determined as -13.4%.

`O=C(C/C(=N/O)c1ccccc1O)C(F)F`: the growth inhibition is -0.96% (inactive) and the condensed nuclei is 1.25%. The growth inhibition under setting [1] was -14.3%.

`Nc1nonc1-c1noc(N2CCOCC2)n1`: the growth inhibition is -12.5% (inactive) and the condensed nuclei was determined as 1.72%. For the same compound, the growth inhibition under setting [1] came to -12.3%.

Regarding `CN(C)CCCN(CCCNC(=O)/C=N/O)Cc1ccccc1`, the growth inhibition was -11.9% (inactive) and the condensed nuclei amounted to 2.84%. Also, the growth inhibition under setting [1] is -9.76%.

As to `CC1(C)CC(=O)C2=C(C1)N(Cc1ccco1)C(=O)C2(NC(=O)c1cccnc1)C(F)(F)F` (centres undefined), the growth inhibition is 18.6% (inactive) and the condensed nuclei amounted to 1.91%. Besides, the growth inhibition under setting [1] stood at -14.4%.

Consider `CC1(C)Cc2c(C#N)c(OCC(=O)c3ccc(Cl)cc3)nc(-c3ccoc3)c2CO1`, for which the growth inhibition was 18.7% (inactive) and the condensed nuclei was determined as 4.85%. The growth inhibition under setting [1] is 21.9%.

`COCCOC(=O)C1=C(C)OC(N)=C(C#N)C1c1ccco1` (centres undefined): the growth inhibition was 13.2% (inactive) and the condensed nuclei is 3.33%. Further, under setting [1], the growth inhibition is 1.7%.

For `c1ccc(OCc2nn3c(C4CCCCC4)nnc3s2)cc1`, the growth inhibition is 0.33% (inactive) and the condensed nuclei stood at 2.15%. Further, the growth inhibition under setting [1] is -3.2%.

Consider `CCCCCCOc1ccc(C(=O)n2cnc(N)n2)cc1`, for which the growth inhibition is -1.14% (inactive) and the condensed nuclei amounted to 1.48%. Besides, under setting [1], the growth inhibition is -15.8%.

In the case of `c1ccc2c(c1)NC(c1ccncc1)n1c-2nc2ccccc21` (centres undefined), the growth inhibition was 16.4% (inactive) and the condensed nuclei worked out at 3.13%. In addition, the growth inhibition under setting [1] is -9.59%.

Consider `O=C(OCCCN1CCCC1)C1(c2ccccc2)CCCC1`, for which the growth inhibition is 3.8% (inactive) and the condensed nuclei was determined as 5.7%. Also, the growth inhibition under setting [1] is 4.75%.

Take `CSc1nc(N2CCCC2)c2c(c1C#N)CC(C)(C)OC2`: the growth inhibition was -22.4% (inactive) and the condensed nuclei turned out to be 2.73%. For the same compound, the growth inhibition under setting [1] was -13.8%.

As for `Nc1ccc2oc(-c3ccccc3Cl)nc2c1`, the growth inhibition is 26.7% (inactive) and the condensed nuclei was 11.4%. In addition, the growth inhibition under setting [1] is 5.57%.

With `Cc1c(OCc2ccccc2)c(=O)ccn1Cc1ccccc1`, the growth inhibition is -0.34% (inactive) and the condensed nuclei was determined as 1.99%. Further, the growth inhibition under setting [1] turned out to be -10.9%.

For `COc1ccc(OC)c(C2/C(=C(/O)c3ccccc3)C(=O)C(=O)N2Cc2ccco2)c1` (centres undefined), the growth inhibition was 11.9% (inactive) and the condensed nuclei was determined as 4.83%. Also, under setting [1], the growth inhibition was -6.75%.

For `CN1C2C=C3C(C#N)=C(N)C(C#N)(C#N)[C@@H](c4cccs4)C3C1CC2` (some centres undefined), the growth inhibition is -11.2% (inactive) and the condensed nuclei is 3.15%. Also, under setting [1], the growth inhibition is -11.8%.

As for `CCOC(=O)c1[nH]c2cc3c(cc2c1NC(=O)CN1CCC(C)CC1)OCO3`, the growth inhibition was 37.9% (inactive) and the condensed nuclei is 3.55%. In addition, under setting [1], the growth inhibition was 20%.

For `COC(=O)c1cc(Br)c(=O)n(Cc2cccnc2)c1`, the growth inhibition was 6.29% (inactive) and the condensed nuclei was found to be 1.99%. In addition, the growth inhibition under setting [1] is -14.1%.

Turning to `O=C(NCc1ccccn1)c1ccc(=O)oc1`, the growth inhibition is 3.8% (inactive) and the condensed nuclei stood at 2.33%. Moreover, under setting [1], the growth inhibition was -10.6%.

`COC(=O)c1ccc(C2/C(=C(/O)c3ccc(OC)cc3)C(=O)C(=O)N2Cc2ccco2)cc1` (centres undefined): the growth inhibition is 26.5% (inactive) and the condensed nuclei worked out at 4.2%. Moreover, the growth inhibition under setting [1] amounted to -0.21%.

Turning to `Cn1c(=O)c2c(nc(Br)n2CCSc2ncccn2)n(C)c1=O`, the growth inhibition is 17.9% (inactive) and the condensed nuclei is 1.48%. Also, under setting [1], the growth inhibition was 6.9%.

(Values after PubChem BioAssay AID770 (SRMLSC, 2007).)
